HIV Env fusion: HIV envelope-mediated fusion inhibition; HeLa-JRFL Env/CEM21 cell fusion, luciferase; AID 651610; 360,000 compounds, 1.1% hits; inhibition, % at 12.3 µM;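 active = mean replicate inhibition score of at least 50 and every replicate individually at or above 50; inconclusive = only one of the two criteria met; inactive = mean below 50 and not all replicates reaching 50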;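 also: 0% = plate neutral controls and 100% = maraviroc near 300 nM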
miR122 inh: miR-122 inhibition in Huh7 cells; Huh7 miR-122 Renilla luciferase sensor, 48 h; neutral wells = 0, positive control = 100; activation (reporter increase), % at 12.5 µM; 340,000 compounds, 0.3% hits;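 active = mean replicate activation score at least 90 and every replicate individually at or above 90; inconclusive = only one of the two criteria met; inactive = neither criterion met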;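 also: higher luciferase means less miR-122 activity so hits act as miR-122 inhibitors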
MITF TRPM1 HTS: increases MITF-driven TRPM1 promoter luciferase signal | SK-MEL-5 TRPM1-promoter luciferase, 24 h; % of positive control, neutral wells = 0 | activation, % at 12.5 µM | AID 588334 | 300,000 compounds, 0.75% hits;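 active = mean activation of at least 80% with every replicate also reaching 80%; inconclusive = mean reaches 80% but some replicate falls short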;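 also: 0% = neutral control wells and 100% = parthenolide positive control wells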
esBAF inh: SWI/SNF esBAF complex inhibition; mouse ES cells, Bmi1-luciferase knock-in reporter, 24 h; 100% = twice the neutral-well signal; reporter increase, % at 12.5 µM; 350,000 compounds, 2% hits; in the data active = activation above about 40%; inconclusive = no clear call, values can overlap the other calls;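 also: 0% = median of the plate's neutral control wells and 100% = double that signal; a rise in the Bmi1 reporter signal indicates esBAF inhibition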
Wnt act: activates Wnt/beta-catenin signaling in a reporter cell assay; activator, plate reader; activation, % at 9.35 µM; 300,000 compounds, 1.2% hits; AID 743398; in the data active = activation above about 30%, passing the limit was not always enough; inconclusive = no clear call, values can overlap the other calls;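 also: 0% = neutral control wells and 100% = positive control wells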
* = called active by the depositor; ? = inconclusive; · = no result shown; [ ] = remark or other dose. Sampled rows, rich in hits. Any-hit rate of the full collection: about 3.4%.

SMILES | HIV Env fusion | miR122 inh | MITF TRPM1 HTS | esBAF inh | Wnt act
COc1ccc(Oc2nnc(C)c3ccccc23)cc1 | -162.5 | -3.0 | 88.8* | 49.8* | 41.6*
O=C(Nc1ccc(Cl)cc1)Nc1cc([N+](=O)[O-])ccc1F | 9.5 | · | 27.5 | · | ·
COc1ccc(S(=O)(=O)N(C)C[C@@H]2Oc3ccc(NC(=O)Nc4ccc5c(c4)OCO5)cc3C(=O)N([C@@H](C)CO)C[C@@H]2C)cc1 | 32.2[16.7 µM] | -2.8[16.7 µM] | · | 0.1 | ·
CCc1ccccc1NC(=O)c1cccc(NC(=O)/C=C/c2ccco2)c1 | 7.5 | 23.5 | 2.2 | · | 109.6*
CN1CCN(C(=O)C[C@H]2C[C@@H]3c4cc(NC(=O)CC5CC5)ccc4O[C@@H]3[C@H](CO)O2)CC1 | · | 2.5[16.7 µM] | · | -6.5 | ·
Fc1ccc2c(c1)[C@H]1OCC[C@H]1[C@@H](c1ccco1)N2 | -33.8 | -1.0 | -0.6 | 26.2 | 1.4
Nc1nc(N)c(N=O)c(OCC2CCCCC2)n1 | -98.9 | -4.3 | -13.0 | 42.3* | -0.1
O=C(C1CCC1)N1C[C@@H]2[C@H](c3ccccc31)[C@@H](CO)N2C(=O)Cc1ccccn1 | · | -10.0[16.7 µM] | · | -0.1 | ·
O=C(Nc1ccc(OC(F)(F)F)cc1)c1n[nH]c(Cn2cncn2)n1 | -72.6 | -0.8 | · | 6.7 | 81.1*
Cc1onc(-c2ccccc2)c1C(=O)NC1CCCCC1C (stereo unspecified) | -10.1 | 1.0 | · | -25.9 | -0.9
O=C(Nc1cccc([N+](=O)[O-])c1)NC1CCCCCCC1 | -7.4 | 0.7 | 91.4* | 77.6* | 23.8
O=C(Nc1ccc(Cl)cc1)Nc1nnc(Cc2ccc([N+](=O)[O-])cc2)s1 | 22.0 | · | -3.1 | · | 48.3*
O=C(Cc1nc2ccccc2[nH]1)c1cccc([N+](=O)[O-])c1 | 73.4* | 8.9 | 4.0 | -25.3 | 10.8
O=C1Nc2ccc(S(=O)(=O)NCCCO)c3cccc1c23 | 2.3 | 82.3 | · | 2.2 | 0.9
CCc1ccc(OC(=O)/C=C/c2ccco2)cc1 | 24.8 | · | · | -3.6 | -2.0
CO[C@@H]1CN(C)C(=O)c2ccc(NC(=O)NC3CCCCC3)cc2OC[C@@H](C)N(CC2CC2)C[C@H]1C | · | · | · | -2.6 | ·
C[C@H](CO)N1C[C@H](C)[C@@H](CN(C)Cc2ccc(F)cc2)Oc2ncc(C#Cc3cccnc3)cc2C1=O | 14.7[16.7 µM] | · | · | -3.8 | ·
OC(COc1ccc(OCc2ccccc2)cc1)CN1CCOCC1 (stereo unspecified) | · | 1.6 | 1.3 | -0.7 | ·
CCOc1cc(C2Nc3ccccc3C(=O)N2c2ccccc2)c(Br)cc1OCC(=O)O (stereo unspecified) | -19.6 | -3.7 | 6.3 | · | ·
COc1ccccc1NC(=O)N[C@H]1C=C[C@@H](CC(=O)N[C@H](C)c2ccccc2)O[C@H]1CO | 94.4*[16.7 µM] | · | · | 0.4 | ·
C[C@@H]1CN([C@@H](C)CO)C(=O)c2cc(NS(=O)(=O)c3cccs3)ccc2O[C@@H]1CN(C)S(=O)(=O)c1ccc(Cl)cc1 | · | 23.3[16.7 µM] | · | 8.8 | ·
CCOc1ccc(NC(=O)Nc2cccc(C)n2)cc1 | -41.6 | · | 72.9 | 56.8* | 2.6
CCS(=O)(=O)N1Cc2ccccc2CC1C(=O)Nc1ccc(C)cc1 (stereo unspecified) | -152.5 | 4.1 | · | 48.8* | 18.2
C[C@H]1CCCCO[C@H](CN(C)S(=O)(=O)c2cn(C)cn2)[C@@H](C)CN([C@@H](C)CO)C(=O)c2cc(NC(=O)Nc3ccc(F)cc3)ccc2O1 | 29.0[16.7 µM] | 4.5[16.7 µM] | · | 2.0 | ·
COC(=O)c1[nH]c2ccc(Cl)cc2c1NC(=O)Oc1ccccc1 | -237.1 | -0.4 | · | 57.9* | 20.2
SMILES | HIV Env fusion | miR122 inh | MITF TRPM1 HTS | esBAF inh | Wnt act
O=C(Nc1ccccc1)OCC1CCCN2CCCCC12 (stereo unspecified) | · | -9.7 | -3.3 | 7.6 | -2.4
Cc1cc(SCC(=O)c2ccc(Cl)cc2)nc(=O)[nH]1 | -33.8 | · | 21.4 | -35.5 | 40.1*
Nn1c(Nc2ccccc2)nc2ccccc21 | · | 2.1 | 63.9 | 64.5* | ·
O=C(Nc1ccc(Br)cc1)NC1CCCCCCC1 | -94.6 | 0.7 | ? | · | 46.6*
O=C(N/N=C/c1ccc2nccnc2c1)c1ccncc1 | 5.8 | · | · | · | 1.8
S=C(Nc1ccccc1)c1ccccn1 | · | -6.5 | 15.2 | 79.5* | ·
Cc1cc(N)n2ncc(-c3ccc(Cl)cc3)c2n1 | -194.2 | -0.7 | 39.5 | · | ·
Clc1cccc(CNc2ccn3nc(-c4cccs4)cc3n2)c1 | -56.1 | -1.1 | · | 58.6* | 49.5*
Cc1cccc(NS(=O)(=O)c2cccc(C(=O)N3CCCCCCC3)c2)c1 | 10.4 | 162.7* | -4.9 | 4.7 | -2.3
O=C(NCc1ccco1)c1cc(-c2ccco2)on1 | · | -2.0 | 38.7 | 29.1 | -0.9
CCOC(=O)[C@H]1[C@H]2COc3ccc(Br)cc3[C@@H]2N2C(=O)c3ccc(C)cc3NC(=O)[C@@]12C | -243.2 | · | -2.3 | 0.9 | 2.2
NS(=O)(=O)c1cc(C(=O)Nc2ccc3c(c2)CCC3)ccc1Cl | -44.0 | 7.7 | 113.4* | 77.0* | -2.6
NC(=O)c1ccccc1NC(=O)/C=C/c1ccc(Cl)cc1 | -356.0 | -8.5 | 57.7 | 27.4 | 18.9
CCOC(=O)N1CCN(C(=O)c2cccc(S(=O)(=O)Nc3ccc(OC)cc3)c2)CC1 | -1.0 | · | -6.2 | · | 1.6
CN(C)C(=O)[C@H]1[C@H](CO)[C@H]2Cn3c(ccc(/C=C/c4ccccc4)c3=O)[C@H]2N1C(=O)c1cccnc1 | 3.9[16.7 µM] | · | · | 2.6 | ·
O=c1c2c3c(sc2nc2n1CCCCC2)CCCCC3 | · | 7.0 | 51.0 | 61.6* | ·
c1ccc(OCCNc2ccn3nc(-c4ccccc4)cc3n2)cc1 | -33.5 | -6.0 | · | 53.4* | 16.5
O=C(C[C@H]1CC[C@@H]2[C@H](COC[C@H](O)CN2C(=O)C2CCCC2)O1)NCc1ccncc1 | · | 121.7*[16.7 µM] | · | -5.7 | ·
CC(C)(C)c1csc(N/N=C/c2ccc(O)cc2)n1 | 4.4 | 0.9 | 97.3* | ? | 11.1
CC(=O)c1cccc(NC(=O)c2cc3ccccn3n2)c1 | · | · | · | 54.0* | ?
CC1=CCC(COC(=O)Nc2ccccc2)CC1 (stereo unspecified) | · | -1.4 | 125.5* | 84.1* | -2.2
COc1cc(NC(=O)c2c(F)c(F)c(F)c(F)c2F)c(OC)cc1Cl | -111.8 | -38.9 | -38.9 | -12.4 | ·

From PubChem BioAssay
